Reference: the supplement of paper PMC10849652
Of roughly 7,900 targets only a part is listed; those with a hit were picked by preference. About 0.6% of all pairs of compound and target were hits.

Experiments:
Assay in all cases: log2 fold change, soluble protein after heating vs DMSO (PISA); higher = thermal stabilisation; K562 cells, 10 uM, 30 min; active = over 0.2 and 3.5 SD of the protein, either way, in both replicates (recomputed)
[1] = compound: NC(=O)Nc1cc(-c2cccc(F)c2)sc1C(=O)N[C@H]1CCCNC1
In short: (§1)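 Thermal stability values are relative to control samples and come from duplicates. They are expressed as log2 fold changes. For measurement, K562 cells (2×10^6 cells/mL) received 10 μM compound for 30 min, and aliquots were heated for 3 min over 48°C-58°C, pooled, and extracted at 4°C in PBS with 0.5% NP-40. Soluble protein, the supernatant after 21,000xg for 90 min, was quantified by TMTpro 16plex LC-MS/MS with equalised channel sums.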

[2] = compound: NC(=O)c1cnc(N[C@@H]2CCCC[C@@H]2N)nc1Nc1cccc(-n2nccn2)c1
In short: as §1

[3] = compound: NC1(c2ccc(-c3nc4ccn5c(=O)[nH]nc5c4cc3-c3ccccc3)cc2)CCC1
In short: as §1

entinostat = compound: Nc1ccccc1NC(=O)c1ccc(CNC(=O)OCc2cccnc2)cc1 [entinostat]
In short: as §1

vorinostat = compound: O=C(CCCCCCC(=O)Nc1ccccc1)NO [vorinostat]
In short: as §1

citarinostat = compound: O=C(CCCCCCNC(=O)c1cnc(N(c2ccccc2)c2ccccc2Cl)nc1)NO [citarinostat]
In short: as §1

silmitasertib = compound: O=C(O)c1ccc2c(c1)nc(Nc1cccc(Cl)c1)c1ccncc12 [silmitasertib]
In short: as §1

[4] = compound: O=C1NC(=O)C(c2cnc3ccccn23)=C1c1cn2c3c(cc(F)cc13)CN(C(=O)N1CCCCC1)CC2
In short: as §1

[5] = compound: c1cc(OCCN2CCCCC2)cc(-c2n[nH]c3ccc(-c4nnc[nH]4)cc23)c1
In short: as §1

[6] = compound: NCC(=O)Nc1ccc(-n2nc(C(F)(F)F)cc2-c2ccc3c(ccc4ccccc43)c2)cc1
In short: as §1

Chain of UniProt Q5RL73 (Q5RL73 whole entry, looked up): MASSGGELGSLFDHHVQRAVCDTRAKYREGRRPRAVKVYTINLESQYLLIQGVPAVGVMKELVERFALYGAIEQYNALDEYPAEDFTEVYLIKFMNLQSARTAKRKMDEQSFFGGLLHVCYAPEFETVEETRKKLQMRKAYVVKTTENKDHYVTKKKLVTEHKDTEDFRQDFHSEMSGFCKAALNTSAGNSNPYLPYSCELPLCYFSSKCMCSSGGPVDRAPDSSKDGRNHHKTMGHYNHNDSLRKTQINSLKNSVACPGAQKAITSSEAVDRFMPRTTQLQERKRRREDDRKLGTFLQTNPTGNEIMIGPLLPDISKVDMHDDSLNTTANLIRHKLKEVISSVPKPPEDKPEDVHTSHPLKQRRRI
Chain of UniProt P60903 (P60903 whole entry, looked up): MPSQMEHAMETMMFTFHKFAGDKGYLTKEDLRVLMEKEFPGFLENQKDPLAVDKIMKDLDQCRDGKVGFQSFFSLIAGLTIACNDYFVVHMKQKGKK
Chain of UniProt O95716 (O95716 whole entry, looked up): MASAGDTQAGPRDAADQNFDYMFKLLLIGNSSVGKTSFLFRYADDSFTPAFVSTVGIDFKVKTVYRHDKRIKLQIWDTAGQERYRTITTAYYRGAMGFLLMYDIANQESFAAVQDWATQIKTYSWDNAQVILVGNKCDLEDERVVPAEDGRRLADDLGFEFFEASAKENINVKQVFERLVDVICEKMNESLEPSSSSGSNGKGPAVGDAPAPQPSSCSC
Chain of UniProt P78332 (P78332 whole entry, looked up): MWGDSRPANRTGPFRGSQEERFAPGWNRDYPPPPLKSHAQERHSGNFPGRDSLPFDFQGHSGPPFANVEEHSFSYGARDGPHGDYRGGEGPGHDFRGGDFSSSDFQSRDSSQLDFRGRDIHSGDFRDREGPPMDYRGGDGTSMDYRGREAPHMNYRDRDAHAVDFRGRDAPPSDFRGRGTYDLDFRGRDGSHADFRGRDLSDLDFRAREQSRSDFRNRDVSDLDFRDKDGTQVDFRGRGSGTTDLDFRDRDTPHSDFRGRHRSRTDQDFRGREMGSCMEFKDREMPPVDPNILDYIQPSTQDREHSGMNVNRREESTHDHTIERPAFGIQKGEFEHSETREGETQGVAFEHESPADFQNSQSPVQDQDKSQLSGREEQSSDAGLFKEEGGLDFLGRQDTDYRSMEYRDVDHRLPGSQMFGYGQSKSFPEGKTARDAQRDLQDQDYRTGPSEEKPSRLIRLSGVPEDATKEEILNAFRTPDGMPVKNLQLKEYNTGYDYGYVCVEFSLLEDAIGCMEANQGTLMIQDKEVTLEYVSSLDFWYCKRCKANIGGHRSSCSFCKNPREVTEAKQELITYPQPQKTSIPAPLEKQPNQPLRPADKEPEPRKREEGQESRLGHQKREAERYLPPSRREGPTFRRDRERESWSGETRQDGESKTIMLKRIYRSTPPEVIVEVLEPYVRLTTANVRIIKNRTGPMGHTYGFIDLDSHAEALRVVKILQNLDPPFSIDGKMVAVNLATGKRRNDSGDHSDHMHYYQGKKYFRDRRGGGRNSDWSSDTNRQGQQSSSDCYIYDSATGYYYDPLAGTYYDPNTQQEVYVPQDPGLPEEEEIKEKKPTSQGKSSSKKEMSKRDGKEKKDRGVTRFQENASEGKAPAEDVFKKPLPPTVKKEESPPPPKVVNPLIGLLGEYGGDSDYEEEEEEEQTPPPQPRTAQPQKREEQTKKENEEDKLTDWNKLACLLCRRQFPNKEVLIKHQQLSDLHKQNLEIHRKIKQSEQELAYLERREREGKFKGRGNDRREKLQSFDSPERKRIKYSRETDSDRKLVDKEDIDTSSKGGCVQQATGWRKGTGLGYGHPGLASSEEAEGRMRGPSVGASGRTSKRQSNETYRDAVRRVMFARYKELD
Chain of UniProt Q5T8P6 (Q5T8P6 whole entry, looked up): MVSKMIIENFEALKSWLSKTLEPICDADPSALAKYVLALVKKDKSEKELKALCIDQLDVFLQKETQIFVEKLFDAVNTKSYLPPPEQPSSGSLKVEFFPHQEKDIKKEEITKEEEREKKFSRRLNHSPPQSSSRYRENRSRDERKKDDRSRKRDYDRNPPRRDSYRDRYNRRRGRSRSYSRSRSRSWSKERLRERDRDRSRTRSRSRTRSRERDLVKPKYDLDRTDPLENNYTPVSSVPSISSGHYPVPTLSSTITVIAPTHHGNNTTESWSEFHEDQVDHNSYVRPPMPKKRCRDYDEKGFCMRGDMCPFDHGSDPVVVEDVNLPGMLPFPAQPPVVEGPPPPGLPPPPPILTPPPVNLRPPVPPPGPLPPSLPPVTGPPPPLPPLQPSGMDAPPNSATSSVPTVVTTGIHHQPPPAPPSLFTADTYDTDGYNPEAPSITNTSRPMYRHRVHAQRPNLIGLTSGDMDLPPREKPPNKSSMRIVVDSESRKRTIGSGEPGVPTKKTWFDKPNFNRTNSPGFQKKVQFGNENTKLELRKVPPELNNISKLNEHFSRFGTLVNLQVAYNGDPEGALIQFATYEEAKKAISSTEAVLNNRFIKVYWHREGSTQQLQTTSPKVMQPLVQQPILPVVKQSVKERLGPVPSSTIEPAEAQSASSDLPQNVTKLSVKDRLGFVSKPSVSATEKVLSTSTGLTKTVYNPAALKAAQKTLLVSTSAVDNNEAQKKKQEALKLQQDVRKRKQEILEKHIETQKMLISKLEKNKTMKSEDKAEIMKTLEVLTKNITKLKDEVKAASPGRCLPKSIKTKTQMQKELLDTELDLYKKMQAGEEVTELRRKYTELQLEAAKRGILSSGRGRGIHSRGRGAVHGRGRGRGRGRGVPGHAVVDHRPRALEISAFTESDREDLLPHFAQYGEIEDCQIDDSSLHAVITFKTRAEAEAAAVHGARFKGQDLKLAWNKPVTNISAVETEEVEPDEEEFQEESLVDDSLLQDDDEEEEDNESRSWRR
Chain of UniProt P60602 (P60602 whole entry, looked up): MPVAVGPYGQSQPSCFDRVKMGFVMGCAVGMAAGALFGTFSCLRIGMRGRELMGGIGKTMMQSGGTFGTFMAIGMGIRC
Chain of UniProt Q96LZ7 (Q96LZ7 whole entry, looked up): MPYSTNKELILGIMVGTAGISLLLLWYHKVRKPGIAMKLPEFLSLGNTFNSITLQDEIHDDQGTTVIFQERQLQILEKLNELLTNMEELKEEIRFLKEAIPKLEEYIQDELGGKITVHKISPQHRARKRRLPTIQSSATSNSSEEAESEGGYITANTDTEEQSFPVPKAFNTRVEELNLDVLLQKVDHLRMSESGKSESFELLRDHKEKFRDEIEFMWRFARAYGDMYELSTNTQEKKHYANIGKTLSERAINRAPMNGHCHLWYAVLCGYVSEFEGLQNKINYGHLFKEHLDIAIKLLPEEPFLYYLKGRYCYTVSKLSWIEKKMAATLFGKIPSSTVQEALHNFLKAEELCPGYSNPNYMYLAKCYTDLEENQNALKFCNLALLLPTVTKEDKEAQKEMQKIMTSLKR
Chain of UniProt Q5PRF9 (Q5PRF9 whole entry, looked up): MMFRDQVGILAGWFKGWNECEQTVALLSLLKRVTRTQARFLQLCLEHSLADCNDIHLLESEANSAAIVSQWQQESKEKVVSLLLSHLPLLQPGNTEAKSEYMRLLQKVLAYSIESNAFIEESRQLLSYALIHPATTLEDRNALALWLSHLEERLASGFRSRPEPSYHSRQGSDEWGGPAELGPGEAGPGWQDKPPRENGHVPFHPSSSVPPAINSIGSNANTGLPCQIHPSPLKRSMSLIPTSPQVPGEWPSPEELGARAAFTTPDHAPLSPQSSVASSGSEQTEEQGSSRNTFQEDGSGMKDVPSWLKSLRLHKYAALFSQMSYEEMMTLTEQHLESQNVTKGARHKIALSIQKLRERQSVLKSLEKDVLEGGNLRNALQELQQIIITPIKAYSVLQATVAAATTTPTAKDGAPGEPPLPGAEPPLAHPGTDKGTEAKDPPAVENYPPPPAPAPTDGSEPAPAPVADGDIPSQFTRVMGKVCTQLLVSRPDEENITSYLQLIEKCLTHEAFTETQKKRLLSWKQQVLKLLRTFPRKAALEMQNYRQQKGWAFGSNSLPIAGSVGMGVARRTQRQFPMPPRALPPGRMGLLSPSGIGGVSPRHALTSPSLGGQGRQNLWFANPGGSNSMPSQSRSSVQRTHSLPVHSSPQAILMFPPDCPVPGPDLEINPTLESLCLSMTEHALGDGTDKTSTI
Chain of UniProt P43003 (P43003 whole entry, looked up): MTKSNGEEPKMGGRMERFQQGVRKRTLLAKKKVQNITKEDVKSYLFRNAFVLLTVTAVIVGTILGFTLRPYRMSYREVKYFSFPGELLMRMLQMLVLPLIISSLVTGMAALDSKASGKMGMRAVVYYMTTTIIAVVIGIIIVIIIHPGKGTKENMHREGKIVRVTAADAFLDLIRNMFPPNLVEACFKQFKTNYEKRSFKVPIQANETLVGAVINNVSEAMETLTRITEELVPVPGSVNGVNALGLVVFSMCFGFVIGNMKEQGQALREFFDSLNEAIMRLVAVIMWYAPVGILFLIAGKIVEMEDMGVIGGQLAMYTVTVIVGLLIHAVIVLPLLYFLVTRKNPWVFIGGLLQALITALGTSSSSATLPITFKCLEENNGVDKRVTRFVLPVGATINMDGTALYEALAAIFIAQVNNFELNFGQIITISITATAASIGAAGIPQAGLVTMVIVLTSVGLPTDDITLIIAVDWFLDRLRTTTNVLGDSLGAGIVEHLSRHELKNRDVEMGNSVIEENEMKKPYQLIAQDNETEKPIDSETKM

Target	log2 fold change [1]	log2 fold change [2]	log2 fold change [3]	log2 fold change (entinostat)	log2 fold change (vorinostat)	log2 fold change (citarinostat)	log2 fold change (silmitasertib)	log2 fold change [4]	log2 fold change [5]	log2 fold change [6]
ROMO1 (UniProt P60602)	-0.105 (inactive)	0.046 (inactive)	-0.051 (inactive)	0.011 (inactive)	-0.013 (inactive)	0.072 (inactive)	0.032 (inactive)	0.062 (inactive)	-0.042 (inactive)	
RPS3A (UniProt D6R9B6)	-0.41 (inactive)	-0.391 (inactive)		-0.234 (inactive)						
RBM6 (UniProt P78332)	0.099 (inactive)	-0.06 (inactive)	0.222 (inactive)	-0.317 (inactive)	-0.012 (inactive)		0.017 (inactive)			
RBM48 isoform 2 (UniProt Q5RL73)	-0.334 (inactive)	-0.008 (inactive)		0.262 (inactive)	0.005 (inactive)			0.029 (inactive)		
SAFB2 (UniProt K7EQU4)								0.007 (inactive)		
S100A10 (UniProt P60903)	0.3 (inactive)	0.283 (inactive)		0.189 (inactive)	-0.023 (inactive)	0.333 (inactive)			0.792 (active)	
SLC1A3 (UniProt P43003)		0.237 (inactive)	0.103 (inactive)		0.143 (inactive)	-0.096 (inactive)	-0.021 (inactive)	-0.18 (inactive)	-0.182 (inactive)	-0.055 (inactive)
SAMD4B (UniProt Q5PRF9)	-0.459 (inactive)			0.133 (inactive)	-0.069 (inactive)			0.067 (inactive)		
RICTOR isoform 3 (UniProt Q6R327)	0.075 (inactive)	0.054 (inactive)		0.044 (inactive)	0.211 (inactive)	0.066 (inactive)		0.289 (inactive)	-0.155 (inactive)	
RMDN2 isoform 2 (UniProt Q96LZ7)			-0.018 (inactive)				-0.275 (inactive)			0.116 (inactive)
ROCK1 (UniProt Q13464)		0.054 (inactive)	-0.09 (inactive)	-0.002 (inactive)	0.029 (inactive)	0.068 (inactive)		-0.054 (inactive)		-0.029 (inactive)
SCAMP2 (UniProt H3BUB6)	-0.31 (inactive)	-0.392 (inactive)	0.021 (inactive)	-0.175 (inactive)		-0.364 (inactive)	0.129 (inactive)	-0.267 (inactive)	-0.118 (inactive)	-0.311 (inactive)
RAB3D (UniProt O95716)		0.113 (inactive)	0.032 (inactive)		-0.126 (inactive)	0.055 (inactive)	0.027 (inactive)		0.051 (inactive)	-0.007 (inactive)
RAB3IL1 (UniProt E9PK89)	0.062 (inactive)	0.11 (inactive)		-0.023 (inactive)	0.112 (inactive)	0.049 (inactive)		-0.234 (inactive)	0.016 (inactive)	0.018 (inactive)
RBM26 isoform 3 (UniProt Q5T8P6)	-0.079 (inactive)	-0.046 (inactive)		0.103 (inactive)						
